From PubChem BioAssay
Activity calls are given as the source filed them.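 How the source made its calls: active means normalized viability below 100% at a tested concentration; inactive means the rest.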

Experiment: survival rescue of mitochondrial mutant cells in low glucose, primary screen, MELAS cybrids, Rieske KO mouse fibroblasts, CellTiter-Glo (AID 1508586);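 further: z relative to plate mean and SD of compound and empty wells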
Settings: Rieske KO mouse fibroblast survival, CellTiter-Glo 72 h

Row | Structure (SMILES) | z-score
1 | Cc1cccc(C#Cc2ccccc2)n1 | 0.0234
2 | CC(C)N(CCC(=O)c1ccc2ccccc2c1)Cc1ccccc1 | -0.0503
3 | O=c1cc(N2CCOCC2)oc2c(-c3ccccc3)cccc12 | 0.668
4 | Oc1ccc(Nc2nc(-c3ccc(Cl)cc3)cs2)cc1 | 2.78
5 | Oc1ccc(-c2nc(-c3ccc(F)cc3)c(-c3ccncc3)[nH]2)cc1 | 0.329
6 | O=C(c1ccc(Nc2nccc(-c3cc4ccccc4s3)n2)cc1)N1CCC(N2CCCC2)CC1 | 0.125
7 | Cc1ccc(NC(=O)c2cccc(N(C)C)c2)cc1NC(=O)c1ccc(O)cc1 | 0.706
8 | O=C(O)Cc1cccc(OCCCN(Cc2cccc(C(F)(F)F)c2Cl)CC(c2ccccc2)c2ccccc2)c1 | -0.731
9 | O=C1c2ccccc2-c2n[nH]c3cccc1c23 | -0.381

Experiment: ovarian cancer cell viability with rucaparib, profiling panel, oncology-focused library, rucaparib conditional (AID 1508598)
Settings: patient-derived ovarian cancer cells, CellTiter-Glo viability, 144 h; at 0.000305 µM; OCI-C5x cells; with rucaparib 10 µM; stronger effect = lower value; 100% = cells with rucaparib alone

Row | Structure (SMILES) | viability
10 | C[C@@H](N)C1CCC(C(=O)Nc2ccncc2)CC1 (some centres not stated) | 112% (inactive)
11 | CC(C)c1onc(-c2c(Cl)cccc2Cl)c1COc1ccc(/C=C/c2cccc(C(=O)O)c2)c(Cl)c1 | 95.7% (active)
12 | O=c1cc(N2CCOCC2)oc2c(-c3ccccc3)cccc12 | 97.6% (active)
13 | Cc1ccc(S(=O)(=O)/C=C/C#N)cc1 | 105% (inactive)
14 | C[C@H](NC(=O)Cc1cc(F)cc(F)c1)C(=O)N[C@H](C(=O)OC(C)(C)C)c1ccccc1 | 103% (inactive)
15 | O=C(O)Cc1cccc(OCCCN(Cc2cccc(C(F)(F)F)c2Cl)CC(c2ccccc2)c2ccccc2)c1 | 118% (inactive)

Same assay, conditions: patient-derived ovarian cancer cells, CellTiter-Glo viability, 144 h; at 0.000305 µM; OCI-C5x cells; without rucaparib; stronger effect = lower value

Row | Structure (SMILES) | viability
16 | C[C@@H](N)C1CCC(C(=O)Nc2ccncc2)CC1 (some centres not stated) | 113% (inactive)
17 | CC(C)c1onc(-c2c(Cl)cccc2Cl)c1COc1ccc(/C=C/c2cccc(C(=O)O)c2)c(Cl)c1 | 107% (inactive)
18 | O=c1cc(N2CCOCC2)oc2c(-c3ccccc3)cccc12 | 103% (inactive)
19 | Cc1ccc(S(=O)(=O)/C=C/C#N)cc1 | 97.6% (active)
20 | C[C@H](NC(=O)Cc1cc(F)cc(F)c1)C(=O)N[C@H](C(=O)OC(C)(C)C)c1ccccc1 | 116% (inactive)
21 | O=C(O)Cc1cccc(OCCCN(Cc2cccc(C(F)(F)F)c2Cl)CC(c2ccccc2)c2ccccc2)c1 | 117% (inactive)

Same assay, conditions: patient-derived ovarian cancer cells, CellTiter-Glo viability, 144 h; at 0.000305 µM; OCI-P5x cells; with rucaparib 20 µM; stronger effect = lower value; 100% = cells with rucaparib alone

Row | Structure (SMILES) | viability
22 | C[C@@H](N)C1CCC(C(=O)Nc2ccncc2)CC1 (some centres not stated) | 93.5% (active)
23 | CC(C)c1onc(-c2c(Cl)cccc2Cl)c1COc1ccc(/C=C/c2cccc(C(=O)O)c2)c(Cl)c1 | 90.8% (active)
24 | O=c1cc(N2CCOCC2)oc2c(-c3ccccc3)cccc12 | 93.4% (active)
25 | Cc1ccc(S(=O)(=O)/C=C/C#N)cc1 | 97.8% (active)
26 | C[C@H](NC(=O)Cc1cc(F)cc(F)c1)C(=O)N[C@H](C(=O)OC(C)(C)C)c1ccccc1 | 110% (inactive)
27 | O=C(O)Cc1cccc(OCCCN(Cc2cccc(C(F)(F)F)c2Cl)CC(c2ccccc2)c2ccccc2)c1 | 107% (inactive)
